These results are taken from PubChem BioAssay (Tox21).

Values joined by “and” are separate entries in the source; they are usually repeats but may differ in a detail not shown here. Equal entries are not always repeated. Results filed as inconclusive are left out. Active and inactive are the calls of the source. Unless noted, calls come from the whole dose curve; as a rule, active = well fitted curve in the direction sought with a large enough effect in the repeat runs; inconclusive = weak or mixed curves; inactive = no such curve, though single readings can be large; an effect the other way counts as inactive or inconclusive.

Assay [1] in a line: qHTS assay to identify aromatase inhibitors - cell viability counter screen (AID 743084).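 Note: cells stimulated with testosterone during compound exposure; nearly all actives have a fitted effect of over 55% in size.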
Assay [2] deals with Aryl hydrocarbon receptor (Homo sapiens) (UniProt P35869). Nature of the assay: qHTS assay to identify small molecule that activate the aryl hydrocarbon receptor (AhR) signaling pathway (AID 743085).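 For activation: HG2L7.5c1 human HepG2 liver cells with stably integrated DRE-driven firefly reporter; series mostly up to about 70 µM.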 Note: nearly all actives have a fitted effect of over 15% in size. Note: potency is the fitted concentration of half-maximal effect. The gist of the method:
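24 h compound exposure, 37C, HepG2-derived HG2L7.5c1 cells with DRE-responsive luciferase. Readouts: fluorescence viability, then luminescence at room temperature after 30 min.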
On the technique in general: In qHTS, concentration-response curves come from the screen itself.

The nature of assay [3]: qHTS assay to identify small molecule that activate the aryl hydrocarbon receptor (AhR) signaling pathway - cell viability counter screen (AID 743086). Note: series mostly up to about 70 µM; nearly all actives have a fitted effect of over 45% in size. The gist of the method: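 Cytotoxicity counter screen: CellTiter-Fluor signal (30 min, 37 C) in 4000 HepG2 cells/well carrying the DRE-luciferase reporter, following 24 h compound exposure at 37 C.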
Assay [4] concerns the target Peroxisome proliferator-activated receptor gamma (Homo sapiens) (UniProt P37231). Description: qHTS assay to identify small molecule agonists of the peroxisome proliferator-activated receptor gamma (PPARg) signaling pathway (AID 743094; active = well fitted activation curve with a large enough effect in the signal ratio in the repeat runs, not every such curve was filed as active; the % refers to the signal ratio). The gist of the method:
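GeneBLAzer PPARg UAS-bla HEK293H cells were plated, rested 5 h, then exposed to compounds for 17 h at 37C. Beta-lactamase activity was read by LiveBLAzer B/G FRET substrate fluorescence after 1 h at room temperature.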

Assay [5] shares this target. Description: qHTS assay to identify small molecule antagonists of the peroxisome proliferator-activated receptor gamma (PPARg) signaling pathway (AID 743191; calls by dose curve; note: series mostly up to about 63 µM; nearly all actives have a fitted effect of over 30% in size). The gist of the method:
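Beta-lactamase reporter under UAS control in HEK293H PPARg-bla cells; compound treatment 17 h at 37C. Read-out: fluorescence intensity after 1 h room-temperature incubation with LiveBLAzer B/G FRET substrate.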

Assay [6] is described as follows: qHTS assay to identify small molecule antagonists of the peroxisome proliferator-activated receptor gamma (PPARg) signaling pathway - cell viability counter screen (AID 743194). Note: nearly all actives have a fitted effect of over 55% in size. The following applies: Potency: co-treated with 50 nM rosiglitazone unless noted. The gist of the method:
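Viability was measured as CellTiter-Glo luminescence in GeneBLAzer PPARg UAS-bla HEK293H cells. These cells had been exposed 17 h at 37 C to compounds together with rosiglitazone at 50 nM final, with the beta-lactamase readout taken in the same wells.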

The nature of assay [7]: qHTS assay for small molecule agonists of the antioxidant response element (ARE) signaling pathway (AID 743202; active = well fitted activation curve with a large enough effect in the signal ratio in the repeat runs, not every such curve was filed as active; the % refers to the signal ratio). The gist of the method:
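An ARE-responsive beta-lactamase gene stably integrated in HepG2 cells serves as reporter. After 5 h plating and 16 h compound incubation at 37 C, fluorescence of the B/G FRET substrate was measured.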

A short description of assay [8]: qHTS assay for small molecule agonists of the antioxidant response element (ARE) signaling pathway - cell viability counter screen (AID 743203; calls by dose curve; note: nearly all actives have a fitted effect of over 55% in size). Put shortly: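 ARE-bla HepG2 cells were plated, rested 5 h at 37C/5% CO2, then exposed to compounds in DMSO for 16 h. Viability was read as CellTiter-Glo luminescence after 30 min at room temperature, in the same wells as the ARE screen.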

Assay [9] is described as follows: qHTS assay for small molecule activators of the heat shock response signaling pathway - cell viability counter screen (AID 743209). Note: nearly all actives have a fitted effect of over 50% in size. Put shortly:
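HSE-bla HeLa cells plated overnight, then exposed to Tox21 compounds (23 nL in DMSO) for 5 h at 37 C. After the bla reporter read, CellTiter-Glo was added in the same wells and luminescence read after 30 min at room temperature.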

Assay [10] can be described thus: qHTS assay to identify small molecule agonists of the peroxisome proliferator-activated receptor delta (PPARd) signaling pathway - cell viability counter screen (AID 743211). Note: nearly all actives have a fitted effect of over 55% in size. Put shortly: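 Luminescent ATP viability assay (CellTiter-Glo, 30 min RT) in UAS-bla HEK293H cells carrying the PPAR delta reporter construct, 3000 cells/well, after a 17 h compound treatment at 37 C.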

The target in assay [11] is Peroxisome proliferator-activated receptor delta (Homo sapiens) (UniProt Q03181). Nature of the assay: qHTS assay to identify small molecule agonists of the peroxisome proliferator-activated receptor delta (PPARd) signaling pathway (AID 743212; calls by dose curve). The gist of the method: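 HEK293H UAS-bla reporter cells, human PPARd system; compounds delivered in DMSO after 5 h plating, then at 37 C. Beta-lactamase FRET read, 2 h RT substrate step.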
Chain of Peroxisome proliferator-activated receptor delta (Homo sapiens) (Q03181 whole entry, looked up): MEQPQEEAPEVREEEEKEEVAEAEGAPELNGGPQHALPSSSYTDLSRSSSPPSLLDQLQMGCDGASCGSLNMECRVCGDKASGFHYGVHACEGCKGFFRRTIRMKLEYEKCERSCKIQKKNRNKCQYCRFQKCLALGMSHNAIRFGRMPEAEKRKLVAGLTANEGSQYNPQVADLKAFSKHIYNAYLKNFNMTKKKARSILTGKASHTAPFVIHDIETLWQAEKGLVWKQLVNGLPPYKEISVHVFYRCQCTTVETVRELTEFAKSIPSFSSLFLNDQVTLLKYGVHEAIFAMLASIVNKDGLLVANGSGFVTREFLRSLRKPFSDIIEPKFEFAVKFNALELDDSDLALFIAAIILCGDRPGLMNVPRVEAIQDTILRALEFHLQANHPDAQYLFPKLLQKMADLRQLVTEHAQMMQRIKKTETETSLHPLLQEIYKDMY

The nature of assay [12]: qHTS assay to identify small molecule antagonists of the peroxisome proliferator-activated receptor delta (PPARd) signaling pathway - cell viability counter screen (AID 743213). Note: nearly all actives have a fitted effect of over 50% in size. The gist of the method:
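Cytotoxicity counter screen: CellTiter-Glo luminescence read 30 min after addition, in the same wells as the reporter assay. There, PPARd UAS-bla HEK293H cells (3000/well) were treated 17 h at 37 C with compound and 300 nM L165041.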

In assay [13] the target is Peroxisome proliferator-activated receptor delta (Homo sapiens) (UniProt Q03181). Description: qHTS assay to identify small molecule antagonists of the peroxisome proliferator-activated receptor delta (PPARd) signaling pathway (AID 743215; active = well fitted inhibition curve with a large enough effect in the signal ratio in the repeat runs, not every such curve was filed as active; the % refers to the signal ratio;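 note: cells stimulated with agonist L165041 at 300 nM final during compound exposure; series mostly up to about 62 µM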). The gist of the method:
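PPARd-bla HEK293H cells (UAS-bla reporter) preincubated 5 h, then given compound plus 300 nM final L165041 agonist for 17 h at 37 C. Beta-lactamase activity read by LiveBLAzer B/G FRET substrate fluorescence after 2 h at room temperature.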

In assay [14] the target is Bile acid receptor (Homo sapiens) (UniProt Q96RI1). Nature of the assay: qHTS assay to identify small molecule antagonists of the farnesoid-X-receptor (FXR) signaling pathway (AID 743217; active = well fitted inhibition curve with a large enough effect in the signal ratio in the repeat runs, not every such curve was filed as active; the % refers to the signal ratio). Put shortly:
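FXR-UAS-bla HEK 293T cells (beta-lactamase reporter) given compound plus chenodeoxycholic acid (50 uM final), 16 h at 37C. LiveBLAzer B/G FRET substrate added for 2 h at room temperature; fluorescence read.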

The nature of assay [15]: qHTS assay to identify small molecule agonists of the farnesoid-X-receptor (FXR) signaling pathway - cell viability counter screen (AID 743218). Note: nearly all actives have a fitted effect of over 45% in size. The gist of the method: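 FXR-UAS-bla HEK 293T cells exposed to compounds for 16 h at 37C. Cytotoxicity read in the same wells by CellTiter-Glo luminescence after 30 min at room temperature, following the beta-lactamase FRET read.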

Assay [16] deals with Bile acid receptor (Homo sapiens) (UniProt Q96RI1). Description: qHTS assay to identify small molecule agonists of the farnesoid-X-receptor (FXR) signaling pathway (AID 743220; active = well fitted activation curve with a large enough effect in the signal ratio in the repeat runs, not every such curve was filed as active; the % refers to the signal ratio). Put shortly:
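Beta-lactamase reporter under UAS control in GeneBLAzer FXR HEK 293T cells (5000/well) measured with LiveBLAzer FRET substrate after 2 h at room temperature. Compound exposure lasted 16 h at 37C.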

The nature of assay [17]: qHTS assay to identify small molecule antagonists of the farnesoid-X-receptor (FXR) signaling pathway - cell viability counter screen (AID 743221; active = well fitted cell-killing curve with a large enough effect in the repeat runs, not every such curve was filed as active; note: nearly all actives have a fitted effect of over 50% in size). The gist of the method:
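In GeneBLAzer FXR-UAS-bla HEK 293T cells stimulated with 50 uM chenodeoxycholic acid (final), compounds acted for 16 h at 37 C. Viability was assessed afterwards by CellTiter-Glo luminescence.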

In assay [18] the target is Vitamin D3 receptor (Homo sapiens) (UniProt P11473). Description: qHTS assay to identify small molecule agonists of the vitamin D receptor (VDR) signaling pathway (AID 743222; calls by dose curve). The gist of the method: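 VDR-bla cells plated 4 h at 37 C, then exposed to compounds for 16 h at 37 C. Beta-lactamase reporter activity measured by fluorescence after 2 h room-temperature loading with LiveBLAzer B/G FRET substrate.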
Chain of Vitamin D3 receptor (Homo sapiens) (P11473 whole entry, looked up): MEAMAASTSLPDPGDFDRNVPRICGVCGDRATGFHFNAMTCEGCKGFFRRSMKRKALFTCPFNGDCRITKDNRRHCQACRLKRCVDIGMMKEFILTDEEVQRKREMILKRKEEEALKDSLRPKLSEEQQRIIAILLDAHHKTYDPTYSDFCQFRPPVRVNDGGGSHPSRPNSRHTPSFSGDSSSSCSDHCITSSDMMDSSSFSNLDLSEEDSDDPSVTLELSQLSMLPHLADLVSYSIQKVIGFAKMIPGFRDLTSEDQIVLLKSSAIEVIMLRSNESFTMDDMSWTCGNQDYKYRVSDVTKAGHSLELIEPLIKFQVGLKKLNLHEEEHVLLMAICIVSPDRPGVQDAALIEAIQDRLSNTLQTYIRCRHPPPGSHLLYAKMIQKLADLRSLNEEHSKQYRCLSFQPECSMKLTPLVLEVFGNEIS

The target is the same in assay [19]. Description: qHTS assay to identify small molecule antagonists of the vitamin D receptor (VDR) signaling pathway (AID 743223; active = well fitted inhibition curve with a large enough effect in the signal ratio in the repeat runs, not every such curve was filed as active; the % refers to the signal ratio). Put shortly:
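Agonist 1alpha,25-dihydroxyvitamin D3 (3 nM in well) was added with each compound to VDR-bla cells preincubated 4 h. Cells stood 16 h at 37C, then FRET substrate 2 h at room temperature; fluorescence intensity recorded.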

Assay [20] in a line: qHTS assay for small molecule activators of the heat shock response signaling pathway (AID 743210; active = well fitted activation curve with a large enough effect in the signal ratio in the repeat runs, with a control signal flat, not every such curve was filed as active; the % refers to the signal ratio;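 note: HeLa cells with beta-lactamase reporter driven by heat shock elements; series mostly up to about 63 µM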). The gist of the method: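 In HSE-bla HeLa cells, 5 h compound incubation (37 C) precedes addition of LiveBLAzer B/G substrate; after 2.5 h at room temperature, fluorescence intensity indicates reporter induction.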

Chain of Bile acid receptor (Homo sapiens) (Q96RI1 whole entry, looked up): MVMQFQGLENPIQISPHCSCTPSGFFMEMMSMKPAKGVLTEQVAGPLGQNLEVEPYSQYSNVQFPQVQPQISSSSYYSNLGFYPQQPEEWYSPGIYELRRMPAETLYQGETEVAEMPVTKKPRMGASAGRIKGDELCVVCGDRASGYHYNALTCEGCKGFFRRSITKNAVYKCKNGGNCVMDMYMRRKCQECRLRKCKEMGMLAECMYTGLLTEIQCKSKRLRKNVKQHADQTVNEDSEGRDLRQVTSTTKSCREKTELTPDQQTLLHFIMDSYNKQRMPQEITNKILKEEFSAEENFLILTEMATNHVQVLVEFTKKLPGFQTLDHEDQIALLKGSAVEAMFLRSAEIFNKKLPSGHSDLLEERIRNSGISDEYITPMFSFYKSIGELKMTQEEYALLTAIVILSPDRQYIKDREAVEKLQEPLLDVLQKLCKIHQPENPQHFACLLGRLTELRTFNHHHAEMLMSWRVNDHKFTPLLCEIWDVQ
Chain of Peroxisome proliferator-activated receptor gamma (Homo sapiens) (P37231 whole entry, looked up): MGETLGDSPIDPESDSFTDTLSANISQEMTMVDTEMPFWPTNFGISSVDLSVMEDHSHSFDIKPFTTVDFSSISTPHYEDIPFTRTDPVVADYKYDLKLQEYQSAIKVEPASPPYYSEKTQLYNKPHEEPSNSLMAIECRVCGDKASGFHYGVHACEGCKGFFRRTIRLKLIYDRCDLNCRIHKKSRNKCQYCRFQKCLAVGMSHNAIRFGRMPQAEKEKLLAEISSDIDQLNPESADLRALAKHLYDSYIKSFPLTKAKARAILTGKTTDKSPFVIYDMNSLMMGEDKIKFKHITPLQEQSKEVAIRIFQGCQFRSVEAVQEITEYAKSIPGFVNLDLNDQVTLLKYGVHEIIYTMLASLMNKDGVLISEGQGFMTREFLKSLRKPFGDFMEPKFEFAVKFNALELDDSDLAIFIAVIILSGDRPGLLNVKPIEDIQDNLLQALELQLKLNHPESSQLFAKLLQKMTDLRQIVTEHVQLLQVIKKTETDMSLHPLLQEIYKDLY
Chain of Aryl hydrocarbon receptor (Homo sapiens) (P35869 whole entry, looked up): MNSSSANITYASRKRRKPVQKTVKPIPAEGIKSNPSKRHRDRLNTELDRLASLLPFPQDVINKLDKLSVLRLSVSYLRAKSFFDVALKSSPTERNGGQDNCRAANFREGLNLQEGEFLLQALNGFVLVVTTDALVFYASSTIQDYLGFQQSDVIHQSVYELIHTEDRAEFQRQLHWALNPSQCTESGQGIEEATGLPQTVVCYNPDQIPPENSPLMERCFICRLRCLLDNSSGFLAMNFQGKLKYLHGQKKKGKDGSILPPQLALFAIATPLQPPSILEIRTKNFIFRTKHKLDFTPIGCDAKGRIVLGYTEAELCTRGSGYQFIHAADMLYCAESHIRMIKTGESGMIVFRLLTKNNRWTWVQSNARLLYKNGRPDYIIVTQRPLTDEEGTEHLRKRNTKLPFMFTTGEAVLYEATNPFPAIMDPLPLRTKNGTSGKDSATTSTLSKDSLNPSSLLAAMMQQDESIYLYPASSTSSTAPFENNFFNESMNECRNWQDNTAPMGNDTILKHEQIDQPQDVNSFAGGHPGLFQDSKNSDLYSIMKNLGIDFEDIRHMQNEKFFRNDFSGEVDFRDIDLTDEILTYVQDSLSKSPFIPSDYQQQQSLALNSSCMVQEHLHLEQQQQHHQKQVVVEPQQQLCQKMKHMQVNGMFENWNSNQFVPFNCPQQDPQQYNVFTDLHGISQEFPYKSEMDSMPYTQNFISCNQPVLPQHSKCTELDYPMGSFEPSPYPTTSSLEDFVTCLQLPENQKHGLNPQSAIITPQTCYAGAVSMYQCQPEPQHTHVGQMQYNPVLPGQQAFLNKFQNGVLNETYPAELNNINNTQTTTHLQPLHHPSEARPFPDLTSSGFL

As to `COCN(COC)c1nc(N(COC)COC)nc(N(COC)COC)n1`, the Potency result in [1], in assay [2], in assay [3], in assay [4], in assay [5] and in [6] was “inactive” throughout. Also, the Potency result in assay [7], in assay [8], in assay [9], in [10], in assay [11] and in assay [12] was “inactive” in each case. For the same compound, the Potency result in assay [13], in assay [14], in assay [15], in assay [16], in assay [17] and in [19] was “inactive” throughout. Further, the compound was classed as inactive in [18].

As for `C[n+]1ccn(CCO)c1`, the Potency entry in assay [1], in assay [2], in assay [3], in assay [4], in assay [5] and in [6] was “inactive” in each case. Moreover, the Potency result in [7], in [8], in assay [9], in assay [10], in [12] and in assay [15] was “inactive” each time. The Potency entry in assay [17] and in [19] was “inactive” throughout. Besides, the outcome in assay [18] was inactive.

For the compound `O=c1c(O)c(-c2ccc(O)c(O)c2)oc2cc(O)cc(O)c12`, the Potency entry in assay [1], in assay [3], in assay [4], in assay [5], in assay [6] and in assay [7] was “inactive” each time. For the same compound, the Potency entry in [8], in assay [9], in assay [10], in assay [12], in assay [15] and in [17] was “inactive” in each case. Moreover, in assay [19], the Potency result is “inactive”. Also, the Potency in assay [2] is 61.2 µM (active) and 54.9 µM (active) and 61.1 µM (active). In [18], the compound was called inactive.

For the compound `C1CCCNCC1`, the Potency entry in [1], in assay [2], in [3], in assay [4], in assay [5] and in [6] was “inactive” each time. Also, the Potency entry in assay [7], in assay [8], in [9], in [10], in assay [11] and in [12] was “inactive” each time. In addition, the Potency result in assay [13], in assay [15] and in [17] was “inactive” throughout.

Take `CCc1cccc(O)c1`: the Potency entry in assay [1], in [2], in [3], in [4], in [5] and in assay [6] was “inactive” each time. The Potency entry in assay [7], in assay [8], in assay [9], in assay [20], in assay [10] and in assay [11] was “inactive” in each case. The Potency entry in assay [12], in assay [13], in assay [14], in assay [15], in assay [16] and in assay [17] was “inactive” in each case. The Potency entry in [19] was “inactive”. For the same compound, the call in [18] was inactive.

For `Nc1cccc(N)n1`, the Potency result in assay [1], in assay [3], in assay [4], in assay [5], in [6] and in assay [7] was “inactive” in each case. Further, the Potency result in assay [8], in assay [9], in assay [10], in assay [11], in assay [13] and in [15] was “inactive” throughout. Moreover, the Potency result in assay [17] and in [19] was “inactive” in each case. In [2], the Potency is 52.6 µM (active) and 61.1 µM (active). The compound was called inactive in assay [18].

For the compound `COc1ccc([C@@H]2CC(=O)c3c(O)cc(O[C@@H]4O[C@H](CO[C@@H]5O[C@@H](C)[C@H](O)[C@@H](O)[C@H]5O)[C@@H](O)[C@H](O)[C@H]4O)cc3O2)cc1OC`, the Potency entry in assay [1], in [2], in assay [3], in [4], in [5] and in assay [6] was “inactive” throughout. For the same compound, the Potency entry in assay [7], in assay [8], in assay [9], in assay [20], in [10] and in [14] was “inactive” throughout. Moreover, the Potency result in assay [15], in [16], in [17] and in assay [19] was “inactive” throughout. For the same compound, the call in assay [18] was inactive.

On to `CC(C)=CCC/C(C)=C/C=O`, for which the Potency result in assay [1], in [2], in assay [3], in assay [4], in assay [5] and in assay [6] was “inactive” throughout. For the same compound, the Potency entry in assay [7], in assay [8], in assay [9], in [10], in assay [11] and in [13] was “inactive” throughout. In addition, the Potency entry in assay [15], in assay [17] and in assay [19] was “inactive” throughout. Besides, the result in assay [18] was inactive.
